About 2,100 (0.66%) of roughly 320,000 compounds were called active. Roughly 53% stayed inconclusive and do not appear here. The call rests on the fitted dose curve; in most records, active means well fitted inhibition curve with a large enough effect in the signal ratio, with a control signal flat (not every such curve was filed as active); inconclusive means small, poorly fitted or top-dose-only effect, or effect the other way, or a change in a side signal; inactive means flat fitted curve, though single readings scatter; the % refers to the signal ratio. The full list was thinned out, with actives kept by preference.
Potency means the concentration at half of the fitted maximal effect.

The assay in a line: qHTS Assay for Lipid Storage Modulators in Drosophila S3 Cells.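 On cell number change: cells counted by Cell Tracker Red CMTPX staining in the red channel.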 On lipid storage change, negative = inhibition: on the % scale 0 is the no-effect control and ±100 the full control effect. The following applies: BODIPY lipid droplet fluorescence, 18-24 h, cells fed with added oleic acid; cell number change: measured here: cell count max response; series mostly up to 46.1 µM; lipid storage change, negative = inhibition: at the top concentration. The method in brief:
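Drosophila S3 cells got compounds at several concentrations plus oleic acid (400 uM solution). Laser-scanning cytometry with 488 nm excitation read lipid droplets at 500-530 nm and cells at 575-640 nm. Percent activity was relative to 20 uM Triacsin C.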
Consider `OC1(CN2CCOCC2)C2CC3CC(C2)CC1C3` (stereo not given), for which the Potency is 8.2 µM (active) and the cell number change is -6.79%.
In the case of `Cc1c(NC(NC(=O)CF)C(Cl)(Cl)Cl)c(=O)n(-c2ccccc2)n1C` (stereo not given), the “lipid storage change, negative = inhibition” value was -0.0201% (inactive) and the cell number change is 8.45%.
As to `CC1(C)COC(Nc2ccc(Cl)cc2)=N1`, the “lipid storage change, negative = inhibition” value is 7.18% (inactive) and the cell number change came out at 0.527%.
On to `CN(C)C(=O)Oc1cccc(NC(=O)N2CCOCC2)c1`, for which the “lipid storage change, negative = inhibition” value is -2.7% (inactive) and the cell number change is -25%.
Consider `CCOP(=O)(OCC)C(Cc1ccccc1)NC(C)=O` (stereo not given), for which the “lipid storage change, negative = inhibition” value is -8.92% (inactive) and the cell number change worked out at 6.58%.
For `CN(Cc1ccccc1)C1CCCN(C(=O)COc2ccccc2Cl)C1` (stereo not given), the “lipid storage change, negative = inhibition” value was 3.21% (inactive) and the cell number change is 12%.
For `CCC(=NCc1ccco1)c1c(O)n(-c2ccccc2)c(=O)[nH]c1=O` the same measures were 15.4% (inactive) and 12.1%.
With `CCN(CC)CCN=Cc1c(O)n(C2CCCCCC2)c(=O)[nH]c1=O`, the Potency is 18.4 µM (active) and the cell number change was -10.3%.
In the case of `CCN(CC)S(=O)(=O)c1cc(NC(=O)C(C)N2CC=C(c3ccccc3)CC2)ccc1C` (stereo not given), the “lipid storage change, negative = inhibition” value was 2.66% (inactive) and the cell number change is -3.32%.
With `Cn1c(=O)c2c(nc(N/N=C/c3c(O)n(-c4ccccc4)c(=S)[nH]c3=O)n2C)n(C)c1=O`, the “lipid storage change, negative = inhibition” value is 12.3% (inactive) and the cell number change was 0.523%.
With `CCN1CCN(C(=O)Cc2ccccc2OC)CC1`, the “lipid storage change, negative = inhibition” value was 6.25% (inactive) and the cell number change came out at 5.49%.
For `CN1CCc2c([nH]c3ccccc23)C1`, in that order: -12% (inactive) and -7.02%.
With `COc1cccc(N(C(C)=O)C2=NCCCS2)c1`, the “lipid storage change, negative = inhibition” value was -1.29% (inactive) and the cell number change turned out to be 4.22%.
As to `Cc1ccc2[nH]c3c(c2c1)CN(C(=O)CN1C[C@H]2C[C@@H](C1)c1cccc(=O)n1C2)CC3`, the compound was called inactive and the cell number change is 14.9%.
Take `COc1ccc(C)cc1NC(=O)c1c(C)nn(Cc2ccccc2)c1Cl`: the “lipid storage change, negative = inhibition” value was -6.79% (inactive) and the cell number change was -8.13%.
Turning to `CCC(CC)NCc1c[nH]c2ccccc12`, the “lipid storage change, negative = inhibition” value was -2.64% (inactive) and the cell number change turned out to be -0.482%.
With `NC(=O)CSc1nnc([C@@H](N)Cc2c[nH]c3ccccc23)o1`, the result was inactive.
As to `CCCCn1c(O)c(C(CC)=Nc2ccc(C(=O)O)cc2)c(=O)[nH]c1=O`, the “lipid storage change, negative = inhibition” value was 5.22% (inactive) and the cell number change stood at 5.66%.
In the case of `O=C(Nc1ccc(Br)cc1)c1nn(C23CC4CC(CC(C4)C2)C3)cc1Br`, the “lipid storage change, negative = inhibition” value is 20.5% (inactive) and the cell number change is 0.69%.
Turning to `COc1ccccc1C(=O)C1CCCN(Cc2cnc(C)s2)C1` (stereo not given), the “lipid storage change, negative = inhibition” value was 2.31% (inactive) and the cell number change is 3.73%.
For the compound `CCOP(=S)(NN(Cc1ccccc1)C(=O)c1ccccc1)OCC`, the Potency is 6.51 µM (active) and the cell number change was -8.12%.
Regarding `CC1(C)C2CC=C(CN3CCOCC3)C1C2` (stereo not given), the “lipid storage change, negative = inhibition” value was -7.26% (inactive) and the cell number change was 1.35%.
For the compound `CC(C)(C)N(NC(=O)c1ccccc1)C(=O)c1ccccc1`, the “lipid storage change, negative = inhibition” value was 3.31% (inactive) and the cell number change was 1.15%.
With `CCCCNC(=O)CN1C(=O)CN=C(c2ccccc2)c2ccccc21`, the “lipid storage change, negative = inhibition” value is -1.07% (inactive) and the cell number change came out at 20.3%.
As for `Cc1ccc(-n2c(/C=C/c3ccccn3)nc3ccccc3c2=O)cc1`, the Potency was 6.51 µM (active) and the cell number change is 27.8%.
Turning to `Cc1cccc(-n2c(/C=C/c3ccccn3)nc3ccccc3c2=O)c1`, the compound was called inactive and the cell number change is -12.4%.
For the compound `OC(c1ccccc1)(c1ccccc1)C1CCCN1` (stereo not given), the “lipid storage change, negative = inhibition” value was 2.1% (inactive) and the cell number change came to -1.52%.
Consider `CC1(O)CCN2C(=O)CCc3cccc1c32` (stereo not given), for which the “lipid storage change, negative = inhibition” value was -0.531% (inactive) and the cell number change amounted to -14.6%.
In the case of `CCC(=NCCO)c1c(O)n(-c2ccccc2)c(=O)[nH]c1=O`, the Potency is 20.6 µM (active) and the cell number change was -16.7%.
As for `COc1cc(/C=C2\C(=O)NC(=O)N(c3ccccc3)C2=O)cc(OC)c1OC`, the Potency was 0.731 µM (active).
For the compound `CN1CCN(c2ccc(C=O)cc2)CC1`, the Potency is 23.1 µM (active) and the cell number change turned out to be -17.6%.
For `CC(=O)O[C@@H]1[C@H]2CC[C@@H]3[C@]1(C[C@@H](OC(C)=O)[C@@]1(O)C([C@@H]4O[C@@H]4C1(C)C)[C@]3(C)O)C[C@@]2(C)O` (stereo not given in full), the “lipid storage change, negative = inhibition” value is -9.14% (inactive) and the cell number change was -2.47%.
For `O=C(Nc1ccc(Cl)cc1C(=O)c1ccccc1Cl)c1ccco1`, in that order: -1.31% (inactive) and -6.61%.
With `CCOC(=O)N(C)c1ccc(C(O)(C(=O)OC)C(F)(F)F)cc1` (stereo not given), the “lipid storage change, negative = inhibition” value was 11.7% (inactive) and the cell number change was 10.8%.
Consider `CN(C)c1ccc(NC(=O)CN2C(=O)CN=C(c3ccccc3)c3ccccc32)cc1`, for which the Potency is 10.3 µM (active) and the cell number change is -43.3%.
Consider `O=C(Nc1ccc(OC(=O)N2CCCC2)cc1)N1CCOCC1`, for which the “lipid storage change, negative = inhibition” value was 0.334% (inactive) and the cell number change was 2.4%.
For the compound `CCCCc1nc2ccccc2c(=O)n1-c1ccccc1O`, the “lipid storage change, negative = inhibition” value is -5.09% (inactive) and the cell number change was -9.96%.
For the compound `Cn1c(O)c(C=NC2CCN(Cc3ccccc3)CC2)c(=O)[nH]c1=O`, the “lipid storage change, negative = inhibition” value is -10% (inactive) and the cell number change is -0.367%.
For `CCC(=NCCO)c1c(O)n(-c2ccc(Cl)cc2)c(=O)[nH]c1=O` the same measures were 2.83% (inactive) and 11.3%.
Take `Cc1cc(/C=C2\C(=O)NC(=O)N(c3ccccc3)C2=O)c(C)n1-c1ccc(C(=O)O)c(Cl)c1`: the “lipid storage change, negative = inhibition” value is 14.6% (inactive) and the cell number change is -8.5%.
On to `Cc1ccc(CN2C(=O)CN=C(c3ccccc3)c3ccccc32)cc1`, for which the Potency is 10.3 µM (active) and the cell number change is 11.7%.
For the compound `O=C(O)C(O)(c1ccccc1)C1CCCCC1` (stereo not given), the “lipid storage change, negative = inhibition” value is 6.74% (inactive) and the cell number change was -9.04%.
Turning to `CCOC(=O)c1ccc(S(=O)(=O)n2c(=O)oc3ccccc32)cc1`, the Potency is 20.6 µM (active).
For the compound `CCOC(=O)C1(CCc2ccccc2)CCN(Cc2csc(C(C)=O)c2)CC1`, the “lipid storage change, negative = inhibition” value is -8.12% (inactive) and the cell number change stood at 3.18%.
